FMDV antiviral: shows antiviral activity against foot and mouth disease virus; FMDV antiviral cell assay, firefly luciferase signal; Potency, µM (highest dose often 57.5 µM), inactives show at the highest dose activity change, negative = inhibition, most hits filed as inhibitors; 0.23% of 120,000 active; AID 1745856; note: nearly all actives have a fitted effect of over 60% in size
FMDV Renilla: shows antiviral activity in FMDV Renilla assay; FMDV replicon cells, Renilla luciferase signal; Potency, µM (series often up to 57.5 µM), for the others: top-dose activity change, negative = inhibition, usual class: inhibitors; 0.32% of 120,000 active; AID 1745857; note: nearly all actives have a fitted effect of over 55% in size
* marks the source's active call; other numbers are inactive results; u = inconclusive; [ ] = remark or other dose. Most compounds without a hit are left out; they make up all but 0.4% or so of the library. Calls come from the whole dose curve. % is set by controls: 0 for no effect and ±100 for the full control effect; potency is the fitted concentration of half-maximal effect.

SMILES | FMDV antiviral | FMDV Renilla
COc1ccc(Nc2cc(C)nc(NCc3ccccc3)n2)cc1 | 0% | -24%
O=C(Nc1ccc(SCc2cccnc2)cc1)c1ccc2c(c1)OCCCO2 | u | 18µM*
CCCCOc1cccc(C(=O)Nc2ccc3oc(-c4ccncc4)nc3c2)c1 | 23% | -4%
O=C(CSc1ncnc2c1sc1cccc(F)c12)NC1CC1 | 7% | -3%
Cn1c(=O)c2c(nc(NCCc3ccc(F)cc3)n2Cc2ccc(F)cc2)n(C)c1=O | -1% | -9%
CCc1ccc(-c2nc3cc(NC(=O)c4ccc(C)c(C)c4)ccc3o2)cc1 | 29% | 2%
CC(Cc1cccc(F)c1)C(=O)N1CCC(C(=O)N2CCN(C)CC2)CC1 (centres undefined) | -8% | -2%
COc1ccc(-c2c(C)oc3cc(OCC(=O)OC(C)(C)C)ccc3c2=O)cc1OC | 28µM* | u
Cc1nn(Cc2ccc(F)cc2)c(C)c1NC(=O)c1cc(-c2cccs2)on1 | 35µM* | u
COC(=O)Cc1c(C)c2ccc(OCc3ccccc3F)c(C)c2oc1=O | 173% | 16%
O=C(C1=Cc2sc3c(c2CS1)CCCC3)N1CCCCC1 | 34% | 29%
FC(F)(F)c1nc2ccccc2n1Cc1nnc2n1N=C(c1ccc(Cl)cc1)CS2 | -4% | -6%
Cc1nc2cc(-c3ccccc3)nn2c(C)c1CCC(=O)Nc1ccc(F)cc1F | u | -8%
O=C(c1ccc(Cl)cc1Cl)N(CCS(=O)(=O)N1CCOCC1)Cc1cccnc1 | -7% | -2%
Cc1ccc(CNS(=O)(=O)c2ccc(-c3cnc(C4CC4)o3)cc2)cc1 | -18% | 18%
COc1nc(C(=O)NC2(c3ccccc3)CCC2)cc2ccccc12 | u | 4.5µM*
CCN(CC)c1cc(C)nc(Nc2ccc(NC(=O)CCCc3ccccc3)cc2)n1 | u | 32µM*
Cc1ccc(C(=O)Nc2nc(-c3nnn(-c4ccc(F)cc4F)c3C)ns2)cc1C | 11% | 6%
CCOC(=O)CCc1c(C)c2ccc(OCC(=O)C(C)(C)C)c(C)c2oc1=O | 2.8µM* | 18%
Cc1ccc2[nH]c(C)c(/C=C/c3cc[n+](C)cc3)c2c1 | 13µM* | 11µM*
Cc1[nH]c(SCC(=O)Nc2cccc(S(=O)(=O)N3CCCC3)c2)nc1Cc1ccccc1 | 14µM* | -16%
C=CCNc1nc2c(c(=O)n(C)c(=O)n2C)n1Cc1ccccc1Cl | -14% | -19%
CCN(CC)c1ccc(Nc2nc(N3CCOCC3)c3ccccc3n2)cc1 | u | 20µM*
COC(=O)c1c[nH]c2ncccc12 | 14% | 10%
N#Cc1ccc(CN2CCN(C(=O)c3ccc(Cn4nnc5ccccc54)cc3)CC2)cc1 | 6.3µM* | 5µM*
SMILES | FMDV antiviral | FMDV Renilla
N#Cc1ccc(CN2CCN(C(=O)C3CC=CCC3)CC2)cc1 (centres undefined) | 6% | 0%
Cc1ccc(C(=O)/C=C/Nc2ccc(N(C)C)cc2)cc1C | 211% | 21%
Cc1ccc(-c2cnc(-c3ccccc3C(=O)OCC(=O)NCCC#N)o2)cc1 | 69% | 45%
Cc1cc(C)cc(-n2ccnc2SCC(=O)Nc2ccccc2F)c1 | u | 20µM*
CC1(c2ccccc2)NC(=O)N(NC(=O)c2n[nH]c(=O)c3ccccc23)C1=O (centres undefined) | 18% | 12%
O=[N+]([O-])c1ccc(/C=N/NC(=S)Nc2ccccc2)cc1 | 0% | 25%
COc1cc(OC)c2cc(C(=O)NC(C)C(=O)Nc3nc(C)cs3)n(C)c2c1 (centres undefined) | 19% | 6%
CCN(Cc1nc(-c2ccccc2)no1)C(=O)Nc1ccccc1OC | 24% | 12%
CC1=C2C(=O)CC(C)CC2=Nc2ccccc2N1 (centres undefined) | 11% | 2%
O=c1c2cnc(N3CCc4ccccc4C3)nc2ccn1-c1cc(Cl)cc(Cl)c1 | 65% | 2%
CN(Cc1cccs1)C(=O)Cc1n[nH]c(=O)c2ccccc12 | 15% | -1%
CCC(C(=O)Nc1sc2c(c1C#N)CCCC2)n1cnc2c1c(=O)n(C)c(=O)n2C (centres undefined) | -10% | 0%
O=C(CSc1ccc(N2CCC(C(=O)N3CCCCC3)CC2)nn1)Nc1ccc2c(c1)CCC2 | 4µM* | 3.2µM*
